Laboratory results published in ChEMBL document CHEMBL3433997, “St. Jude Leishmania screening dataset” (2016).

Tests used:
Type in all cases: functional
[1] = target: Solute carrier family 2, facilitated glucose transporter member 1 (Homo sapiens) (UniProt P11166); assay: ST_JUDE_LEISH: Cytotoxicity at 2uM final concentration against transgenic Leishmania Mexicana promastigotes LmGLUT1 that are glucose transport deficient and complemented with the human glucose transporter GLUT1. Activity is measured by DNA content using SYBR green in vitro
Solute carrier family 2, facilitated glucose transporter member 1 (Homo sapiens), sequence (P11166 whole entry): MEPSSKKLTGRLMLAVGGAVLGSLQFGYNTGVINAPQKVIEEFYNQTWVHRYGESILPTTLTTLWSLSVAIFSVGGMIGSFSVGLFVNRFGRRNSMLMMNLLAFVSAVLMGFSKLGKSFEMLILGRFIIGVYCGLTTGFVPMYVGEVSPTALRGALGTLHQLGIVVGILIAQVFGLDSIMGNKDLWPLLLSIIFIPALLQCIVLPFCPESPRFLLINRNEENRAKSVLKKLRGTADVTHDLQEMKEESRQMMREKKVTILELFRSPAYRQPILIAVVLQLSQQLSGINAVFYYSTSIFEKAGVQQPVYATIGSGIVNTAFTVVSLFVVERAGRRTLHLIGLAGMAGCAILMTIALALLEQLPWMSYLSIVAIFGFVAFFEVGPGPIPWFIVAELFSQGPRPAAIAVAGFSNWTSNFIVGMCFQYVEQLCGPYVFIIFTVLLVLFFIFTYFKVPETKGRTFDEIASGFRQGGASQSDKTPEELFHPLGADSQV

[2] = target: Hexose transporter 1 (Plasmodium falciparum) (UniProt O97467); assay: ST_JUDE_LEISH: Cytotoxicity at 2uM final concentration against transgenic Leishmania Mexicana promastigotes LmPfHT that are glucose transport deficient and complemented with the Plasmodium falciparum hexose transporter. Activity is measured by DNA content using SYBR green in vitro
[3] = target: Glucose transporter (Leishmania mexicana) (UniProt O61059); assay: ST_JUDE_LEISH: Cytotoxicity at 2uM final concentration against transgenic Leishmania Mexicana promastigotes LmGT2 that are glucose transport deficient and complemented with the L. Mexicana glucose transporter 2. Activity is measured by DNA content using SYBR green in vitro

Row | Compound | inhibition [1] | inhibition [2] | inhibition [3]
1 | CCN(CC)CCN(Cc1ccc(-c2ccc(C(F)(F)F)cc2)cc1)C(=O)Cn1c(CCc2cccc(F)c2F)nc(=O)c2ccc(F)cc21 | 2.25% | 1.35% | 2.49%
2 | CN1CCN(CC(=O)Nc2cccc(-c3cccc(-c4nc5ccccc5[nH]4)c3)c2)CC1 | -0.57% | -0.37% | -3.47%
3 | O=C(/C=C/c1ccc(Cl)c(Cl)c1)NCCCCN1CCCN(C(=O)Nc2ccc(C(F)(F)F)cc2)CC1 | 3.18% | 4.68% | 1.09%
4 | O=C(Nc1cccc(-c2ccc(CN3CCCC3)cc2)c1)c1cccc(F)c1 | -0.49% | 1.18% | 0.62%
5 | CC(C)c1ccc(NC(S)=NN=Cc2ccccn2)cc1 | 63.9% | 88.5% | 86.1%
6 | c1cc(CNCCN2CCNCC2)cc(-c2ccc(-c3nc4ccccc4[nH]3)cc2)c1 | 18.3% | 16.8% | 13.2%
7 | COc1ccc(OCCn2cc(C(=O)c3ccco3)c3ccccc32)cc1 | 3.1% | 1.5% | 2.42%
8 | Fc1ccccc1C=NN=c1cc[nH]c2ccc(C(F)(F)F)cc12 | 3.03% | 3.13% | 2.13%
9 | O=C(Cc1c[nH]cn1)Nc1cccc(-c2cccc(-c3nc4cc(F)ccc4[nH]3)c2)c1 | -1.27% | -0.43% | -2.58%
10 | O=C1NC(c2ccccc2)C2(CCN(CC(O)COc3cccc4ncccc34)CC2)O1 (centres undefined) | 2.46% | 3.19% | 1.26%
11 | Fc1ccc2[nH]c(-c3ccc(-c4ccc(CN5CCN(c6cnccn6)CC5)cc4)s3)nc2c1 | 2.41% | 1.2% | 0.86%
12 | CC1CCC(NCc2ccc3c(CNC4CCC(C)CC4)c(O)ccc3c2O)CC1 (centres undefined) | 1.24% | -0.12% | -1.56%
13 | CCN1CCc2nc3ccccc3c(C(=O)Nc3ccc(C#N)cc3)c2C1 | -0.12% | 3.74% | -1.04%
14 | COc1ccc(NC(=O)[C@H](C)Nc2cc(C)nc(NCC3CCCCC3)n2)cc1 | 5.31% | 3.39% | 3%
15 | CN1CCC(N2CCN(Cc3ccc(-c4cccc(-c5nc6ccccc6[nH]5)c4)cc3)CC2)CC1 | 0.9% | 1.87% | 1.93%
16 | CCn1cc(CN2CCCC(C(=O)Nc3ccc(-c4nc5ccccc5[nH]4)cc3)C2)cn1 (centres undefined) | 3.25% | 3.52% | 2.06%
17 | O=S(=O)(Nc1cccc(CCN2CCC(N3CCCCC3)CC2)c1)c1ccc(Oc2ccccc2)nc1 | 3.37% | 4.85% | 5.38%
18 | COc1cc2nc(N3CCC(c4ccccc4)CC3)nc(NCc3ccc(=O)[nH]c3)c2cc1OC | 1.44% | 1.5% | 1.6%
19 | N#Cc1ccc2c(c1)CN(CCC1CCC(NC(=O)c3cc4cnccc4[nH]3)CC1)CC2 (centres undefined) | 5.36% | 3.42% | 3.7%
20 | COc1ccc2nccc(N3C[C@H]4C[C@@H]3CN4CCNCc3ccc4c(n3)NC(=O)CS4)c2n1 | -0.98% | 0.1% | -1.32%
21 | O=C(CCOc1ccccc1)NCC1CCCO1 (centres undefined) | 1.87% | -0.04% | 1.06%
22 | COc1cc(C)ccc1S(=O)(=O)N1CCCCC(c2ccc(C(F)(F)F)cc2)=N1 | 10.8% | 11.2% | 10.3%
23 | O=C(Nc1cccc(CN2CCN(Cc3ccc(O)cc3)CC2)c1)c1ccc(-c2ccccc2)cc1 | 4.37% | 2.25% | -3.36%
24 | O=C(Cc1ccccc1)NC1CCN(c2ccnc3cc(Cl)ccc23)C1 (centres undefined) | 2.05% | 2.03% | 3.56%
25 | Cc1cc(N[C@@H](Cc2ccccc2)C(=O)NCCc2ccccc2)nc(NCCc2cccs2)n1 | 3.32% | 0.76% | 1.55%

Row | Compound | inhibition [1] | inhibition [2] | inhibition [3]
26 | Cc1nc(N)nc(N)c1OCc1cccc2ccccc12 | 0.2% | 1.33% | -1.23%
27 | O=C1NC(=O)C(c2ccc(Cl)cc2)=C1Nc1cccc(S(=O)(=O)C(F)(F)F)c1 | 1.37% | 0.65% | 1.48%
28 | CCN(CC)S(=O)(=O)c1ccc(C=CC(=O)Nc2cc(Cl)ccc2N2CCOCC2)cc1 | 6.36% | 4.63% | 5.02%
29 | CN(CCN)Cc1ccc(-c2ccc(-c3nc4cc(F)ccc4[nH]3)s2)cc1 | -0.54% | 0.42% | -1.71%
30 | O=C(NCCc1ccccc1)N(Cc1ccccc1-c1ccc(CNC2CCCC2)cc1)C1CCN(Cc2ccccc2)CC1 | 7.74% | 7.15% | 5.58%
31 | COCCn1c(Sc2ccc(C#N)c([N+](=O)[O-])c2)nnc1-c1ccc(N(C)C)cc1 | 13% | 13.5% | 11.7%
32 | COCCOC(=O)C(=O)c1c(-c2ccccc2)c(-c2ccc(OC)c(OC)c2)c2c3cc(OC)c(OC)cc3ccn12 | 4.89% | 2.7% | 1.72%
33 | N#Cc1ccc(N/C(=N\c2ccccc2Cl)NC2CCN(Cc3ccccc3)CC2)c(O)c1 | 2.09% | 2.49% | 0.29%
34 | COc1ccc(S(=O)(=O)Nc2cc(C)cc(Br)c2OC)cc1N1CCN(C(=O)C(Cl)(Cl)Cl)CC1 | 0.75% | 0.79% | -0.68%
35 | CN1CCN(CCCCCNc2c3ccccc3nc3ccccc23)CC1 | 28% | 21.1% | 17.9%
36 | CCCNc1ccc2nccc(CCN3CCC(NCc4ccc5c(c4)NC(=O)CS5)CC3)c2n1 | 0.84% | 3.1% | 2.43%
37 | COc1ccc(NC(=O)[C@H](Cc2ccccc2)Nc2cc(C)nc(NCCc3ccccc3)n2)cc1 | 5.74% | 6.29% | 5.16%
38 | O=C(Nc1cccc(-c2ccc(CN3CCCC3)cc2)c1)c1ccc(Cl)cc1 | 3.03% | 1.53% | 1.42%
39 | Clc1cccc(CNC2CCN(CC3CCCCC3)CC2)c1 | 4.03% | 4.11% | 6.03%
40 | COc1cc(C(=O)Nc2cccc(-c3nc4ccccc4[nH]3)c2)cc(OC)c1OC | 4.34% | 1.94% | -3.56%
41 | Cc1cc(O)c(CNC2CCCCC2)cc1C | 1.17% | 1.33% | 2.92%
42 | CN(C)CCCSc1ccccc1NC(=O)C=Cc1ccccc1 | 5.73% | 7.21% | 6.85%
43 | Nc1ccc(-c2ccc3ccnc(N)c3c2)cn1 | 1.94% | -1.53% | 2.84%
44 | O=C(Nc1ccc(OC2CCN(CC3CC3)CC2)c(Cl)c1)c1ccc2ncccc2c1 | 8.41% | 9.49% | 7.58%
45 | Cc1cc2nc(-c3ccc(/C=C/C(=O)NC4CCN(Cc5ccccc5)CC4)cc3)[nH]c2cc1C | 0.58% | -0.75% | -2.3%
46 | CCOC(=O)c1cnc2c(OC)cc(OC)c(Cl)c2c1Nc1cccc(C)c1 | 9.4% | 8.66% | 4.43%
47 | CCNc1cc(C(=O)N[C@@H](Cc2ccccc2)[C@H](O)CNC2CCC(F)(F)CC2)c(F)c(N2CCCCS2(=O)=O)c1 | -0.9% | -1.47% | -1.39%
48 | NC1=NC(CCc2ccccc2)N(c2ccc(Cl)cc2)C(N)=N1 (centres undefined) | 7.41% | 1.15% | 1.06%
49 | COc1cc(C2C(Oc3ccccc3)C(=O)N2Cc2ccc(F)cc2)cc(OC)c1OC (centres undefined) | 3.73% | 3.29% | 2.56%
50 | CC(=NO)C1=C(O)C(c2ccccc2)N(c2ccccc2)C1=O (centres undefined) | 1.86% | 2.06% | 1.72%

Row | Compound | inhibition [1] | inhibition [2] | inhibition [3]
51 | Cc1cc2nc(-c3ccc(SCC(=O)Nc4ccc5c(c4)OCCO5)nc3)[nH]c2cc1C | 0.8% | -0.74% | -4.17%
52 | Cc1nc2ccccc2c(O)c1-c1ccc(Cl)cc1 | 1.42% | -1.38% | -1.04%
53 | Cc1cc(NCCc2ccccc2)nc(NC(=N)Nc2cccc([N+](=O)[O-])c2)n1 | 11.1% | 10.5% | 5.24%
54 | Cc1cc(Nc2ccc(C)c(Cl)c2)n2ncnc2n1 | -2.06% | -1.7% | -4.9%
55 | Nc1c(Cl)cc(C(O)CNCCCCCCOCCC=C2CCOCC2)cc1Cl (centres undefined) | -0.91% | 0.32% | -1.31%
56 | COc1ccc(Nc2nccc(-c3c(-c4cccc(NC(=O)c5c(F)cccc5F)c4)nn4ccccc34)n2)cc1Cl | 0.2% | 1.51% | -0.51%
57 | c1ccc(CN2CCc3cc4nccc(N5CCNCC5)c4cc32)cc1 | -3.94% | -1.76% | 0.88%
58 | CC1CN(S(=O)(=O)c2ccc(NC(=O)c3cc(-c4ccccc4O)n[nH]3)cc2)CC(C)O1 (centres undefined) | 4.88% | 5.64% | 4.67%
59 | CCCC(=O)NC(NC(=S)Nc1ccc([N+](=O)[O-])cc1)C(Cl)(Cl)Cl (centres undefined) | -1.2% | -0.54% | -0.01%
60 | Cc1cccc(Cl)c1Nc1nnc(-c2cccc(C(=O)NC[C@@H]3CC[C@H]4C[C@@H]3C4(C)C)c2)o1 | 10.6% | 8.97% | 6.65%
61 | O=C(c1cc2nc3c(c(C(F)(F)F)n2n1)CCc1ccccc1-3)N1CCN2CCCC2C1 (centres undefined) | 2.06% | 2.1% | 2.07%
62 | O=C(NCC1CCN(CC2CCCCC2)C1)c1cc(-c2cccc(C(F)(F)F)c2)cs1 (centres undefined) | -1.1% | -0.44% | -2.1%
63 | CCOc1cc2c(cc1OCC)C(c1cc(OC)c(O)cc1Cl)NCC2 (centres undefined) | 2.01% | 0.45% | 2.79%
64 | Cc1cc(N[C@@H](CC(C)C)C(=O)NCCOc2ccccc2)nc(NCCc2ccc(F)cc2)n1 | 2.19% | 2.57% | -0.16%
65 | Clc1ccc(CNc2ccnc(NCCc3coc4ccccc34)n2)c(Cl)c1 | 5.99% | 6.11% | 0.66%
66 | O=[N+]([O-])c1cccc(CNCC2CCN(CCc3ccccc3)CC2)c1 | 2.35% | 1.86% | 2.16%
67 | O=C(/C=C/c1ccc(Cl)c(Cl)c1)NCCCCCN1CCCN(C(=S)Nc2cccc(Cl)c2)CC1 | 0.6% | -0.74% | 0.17%
68 | CC(C)C(NC(=O)c1c(F)cccc1F)C(=O)Nc1ccc(Cc2nc3ccccc3s2)cc1 (centres undefined) | -1.47% | 2.55% | 1.42%
69 | CCc1cc2c(=O)c(-c3nc(C)cs3)c(N)oc2c(CN2CCCCC2)c1O | 3.22% | 2.22% | 3.34%
70 | CN(C)Cc1cccc(-c2ccc(NC(=O)c3ccc4c(=O)n(Cc5ccoc5)cnc4c3)cc2)c1 | 63.7% | 54.6% | 24.1%
71 | CC(C)C1=C[C@H]2C[C@]3(C4OCCO4)[C@@H]4CC[C@@H](C)[C@H]4C[C@@]2(COCc2cccc(C#N)c2)[C@]13C(=O)OC(c1ccccc1)c1ccccc1 | 4.12% | 3.24% | 2.75%
72 | OC(CNCc1cccc(Oc2ccc(Cl)cc2)c1)c1cc(C(F)(F)F)cc(C(F)(F)F)c1 (centres undefined) | 0.85% | -0.5% | -2.95%
73 | COc1cccc(CN2CCCN(Cc3cccc(NC(=O)c4cc5ccccc5s4)c3)CC2)c1 | 3.41% | 4.66% | 5.23%
